# Measured values from PMC4336329 (PLoS ONE, 2015).
# The whole screen tested about 310,000 compounds, of which about 14,000 (4.5%) showed an effect of 50% or more. Effects have a minus sign here. The sample holds strong results, similar compounds and a random draw of the others, so the mix is not that of the screen.
# Target: human ether-à-go-go-related gene (hERG) potassium channel (human, UniProt Q12809)
# Assay: primary screen, population patch clamp on CHO cells stably expressing hERG; higher = less effect of the substance
# Procedure: Briefly, Chinese hamster ovary (CHO) cells stably expressing the hERG channel were dislodged from tissue culture flasks and dispensed into PPC plates. […] During the recording, background leak currents were estimated by a 100 ms step to -80 mV from an initial holding potential of -70 mV and subtracted from the subsequent current measurement. The campaign was conducted in two phases using slight differences in recording protocol. In the first phase, the initial voltage pulse used a 100 ms step to -30 mV from a holding potential of -70 mV, a 2 s conditioning step to +25 mV, and a 2 s test step to -30 mV. During the second phase of the screen, the potential during the conditioning step was raised to +45 mV. In both phases of the campaign, a secondary voltage pulse was applied using the same parameters as the second phase initial pulse. The initial and secondary pulses were applied in the absence of compound, and upon application of 1 μM and 10 μM test concentrations. […]
# 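Also: peak tail current of the secondary pulse compared with the same well before compound.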
# human ether-à-go-go-related gene (hERG) potassium channel, sequence (Q12809 whole entry, looked up): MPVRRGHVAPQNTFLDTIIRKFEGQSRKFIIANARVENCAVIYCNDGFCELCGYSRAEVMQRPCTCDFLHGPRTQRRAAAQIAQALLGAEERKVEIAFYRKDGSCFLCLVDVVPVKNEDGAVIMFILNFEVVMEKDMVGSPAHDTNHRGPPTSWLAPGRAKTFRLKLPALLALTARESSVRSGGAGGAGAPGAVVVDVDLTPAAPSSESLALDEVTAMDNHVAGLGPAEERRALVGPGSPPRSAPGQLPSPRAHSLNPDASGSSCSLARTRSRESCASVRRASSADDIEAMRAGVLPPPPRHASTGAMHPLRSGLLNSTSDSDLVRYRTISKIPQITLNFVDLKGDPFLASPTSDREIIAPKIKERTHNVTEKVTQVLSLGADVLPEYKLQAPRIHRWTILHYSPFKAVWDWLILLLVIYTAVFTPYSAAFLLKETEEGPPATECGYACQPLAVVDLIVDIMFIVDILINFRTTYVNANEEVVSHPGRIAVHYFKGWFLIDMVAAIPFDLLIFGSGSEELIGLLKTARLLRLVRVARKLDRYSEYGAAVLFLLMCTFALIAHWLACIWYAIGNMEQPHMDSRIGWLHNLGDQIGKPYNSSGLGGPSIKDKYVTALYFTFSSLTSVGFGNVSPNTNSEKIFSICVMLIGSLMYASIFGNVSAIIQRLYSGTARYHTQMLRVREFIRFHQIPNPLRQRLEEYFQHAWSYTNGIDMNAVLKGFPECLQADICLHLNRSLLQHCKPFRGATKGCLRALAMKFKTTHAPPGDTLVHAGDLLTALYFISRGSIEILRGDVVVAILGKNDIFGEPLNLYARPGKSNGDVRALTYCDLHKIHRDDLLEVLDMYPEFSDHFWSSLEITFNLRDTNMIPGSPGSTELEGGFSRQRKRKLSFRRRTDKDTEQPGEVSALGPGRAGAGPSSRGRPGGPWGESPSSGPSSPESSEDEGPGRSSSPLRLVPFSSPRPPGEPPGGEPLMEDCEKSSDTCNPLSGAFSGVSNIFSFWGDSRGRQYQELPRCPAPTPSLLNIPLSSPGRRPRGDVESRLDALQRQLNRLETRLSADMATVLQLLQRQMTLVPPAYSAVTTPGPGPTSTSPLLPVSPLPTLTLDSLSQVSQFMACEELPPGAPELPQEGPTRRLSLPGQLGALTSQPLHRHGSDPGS
row,Structure (SMILES),"hERG current change (%, negative = inhibition) at 10uM [%]"
1,Cn1c(=O)[nH]c2nnc(-c3ccc(Cl)c(Cl)c3)nc2c1=O,8.52
2,Cc1sc2ncnc(N3CCC(C(=O)N(C)CC(=O)Nc4ccccc4Cl)CC3)c2c1C,-67.7
3,CC1(C)CC(=O)C=C(c2cccc3c2oc2ccccc23)C1,-2.67
4,CCOC(=O)c1c(S(=O)(=O)N2c3ccccc3CC2C)c(C)n(C)c1C (stereo not drawn),13.1
5,C=CCN=C(C)C1=C(O)CCC1=O,16.5
6,CC(C)OC(=O)c1ccc(NC(=O)Cn2c(-c3nonc3N)nc3ccccc32)cc1,18.4
7,CC(=O)N1CCc2c(sc3c2c(=O)n(Cc2ccccc2)c(=O)n3CC(=O)NCC2CCCO2)C1 (stereo not drawn),-21.6
8,CC(C)N1CCc2c(sc(NC(=O)CCS(=O)(=O)c3ccccc3)c2C#N)C1.Cl,-9.63
9,COc1ccc(CCNC(=O)CS(=O)(=O)Cc2nc(-c3ccccc3Cl)oc2C)cc1OC,-3.23
10,CC(=O)N/C(=C\c1ccc(C)o1)C(=O)NCc1ccccc1,21.8
11,CCOC(=O)CSC1=C(C#N)C(c2ccc(C)cc2)C(C(=O)OC)C(=O)N1 (stereo not drawn),-4.56
12,Cc1cccc(N2CC(C(=O)Nc3nnc(SCCN4CCOCC4)s3)CC2=O)c1 (stereo not drawn),0.559
13,C/C=C(\C)C(=O)NCCN1C2=NC[C@H](Cc3ccccc3)N2C[C@H]1Cc1ccc(O)cc1,1.99
14,O=C(NCCO)/C(=C/c1ccc(Br)cc1)NC(=O)c1cccs1,-14
15,COc1ccc(-c2csc3[nH]c(=S)n(-c4ccccc4)c(=O)c23)cc1OC,23.8
16,CSCC[C@H](NC(=O)c1cccs1)C(=O)N1CCC2(CC1)NCCc1[nH]cnc12,10.2
17,CCOC(=O)COn1c2c(c3c4no[n+]([O-])c4ccc31)CCCC2,3.89
18,C=CCn1c(SCC(=O)O)nnc1-c1cccc(Cl)c1,4.71
19,CNC(=O)COc1coc(CN2CCN(Cc3ccccc3)CC2)cc1=O,1.83
20,O=C(OCc1nnc(-c2cccs2)o1)c1cccnc1Cl,4.2
21,COc1ccc(C(=O)NNC(=O)c2ccc(C(C)(C)C)cc2)cc1,4.1

row,Structure (SMILES),"hERG current change (%, negative = inhibition) at 10uM [%]"
1,O=C(O)C(=O)O.OCc1ccccc1OCCCN1CCC(Cc2ccccc2)CC1,-75
2,Cc1ccc(NC(=O)N2CCC(NC(=O)c3ccco3)CC2)cc1,4.55
3,O=C(O)c1ccc2c3c(cccc13)C(=O)N(c1cccc3ccccc13)C2=O,34.3
4,CC(C)Sc1ccc([N+](=O)[O-])cc1C(=O)Nc1ccncc1,-11.7
5,COC(=O)c1ccc(CN2CCCC(C(=O)c3cc(F)ccc3OC)C2)cc1 (stereo not drawn),-68
6,O=C(c1ccc(F)cc1)C1CCN(Cc2cn[nH]c2-c2ccccc2)CC1,-78.8
7,O=C(Cc1c(F)cccc1Cl)NCCc1c[nH]c2ccccc12,8.99
8,COc1ccc(C(=O)NCCc2ccccc2F)cc1OC1CCN(C(C)=O)CC1,4.19
9,COc1ccc(N2CCN(C(=O)c3cc([N+](=O)[O-])ccc3N3CCN(CCO)CC3)CC2)cc1,-24.6
10,CN1CCN(c2ccc(S(=O)(=O)N3CCCCC3)cc2NC(=O)c2ccc3ccccc3c2)CC1,-40.4
11,COC(=O)c1cc(NC(=O)CN(c2ccccc2OC)S(=O)(=O)c2ccccc2)ccc1Cl,1.44
12,Cc1cc(C)cc(N(CCC#N)C(=O)CSc2n[nH]c(N)n2)c1,12.6
13,CCN1CCN(c2ccc(NC(C)=O)cc2Cl)CC1,-1.19
14,Cc1ccc(NC(=O)N2CCC(C(=O)c3ccc(F)cc3)CC2)cc1,-3.84
15,c1ccc(CN2CCN(C(c3ccccc3)c3nnnn3Cc3ccccc3)CC2)cc1 (stereo not drawn),-64.7
16,O=C(CSc1nc2c(c(=O)n1-c1ccc(Cl)cc1)SCC2)N1CCOCC1,-14.2
17,CCCCNC(=O)CSc1nc2cc3c(cc2c(=O)n1CCCC(=O)NCCc1ccc(OC)c(OC)c1)OCO3,1.71
18,Cc1ccccc1C(=O)NCCN1CCOCC1.Cl,6.78
19,CC1CCCC(NC(=S)NC(=O)c2cncc(Br)c2)C1C (stereo not drawn),21.7
20,O=C(Cc1cccs1)N1CCN(c2ccc([N+](=O)[O-])cc2)CC1,-66.1
21,Cn1cc(CN2CCCC(C(=O)Nc3cccc(-n4cccn4)c3)C2)cn1 (stereo not drawn),-5.79

row,Structure (SMILES),"hERG current change (%, negative = inhibition) at 10uM [%]"
1,CCCCc1cc(=O)oc2c(C)c(OCC(=O)NCCN3CCOCC3)ccc12,-82.1
2,COCCNC(=O)Cn1cc(C(=O)c2ccccc2F)c2ccccc21,12.5
3,CCN(CC)CCN(C(=O)c1ccccc1OC)c1nc2ccc(F)cc2s1.Cl,-68.3
4,COc1ccc(S(=O)(=O)Nc2ccc3oc(C)c(C(C)=O)c3c2)cc1,12
5,Cc1cc(N2CCN(C)CC2)nc2ccc(NC(=O)CCC(=O)NCCC(C)C)cc12,13.8
6,CCC1CCCCN1CCCNC(=O)C1CCC(CNS(=O)(=O)c2c(C)cc(C)cc2C)CC1 (stereo not drawn),-68.3
7,Cc1cccc(NC(=O)Nc2cccc(Oc3c(F)c(F)c(F)c(F)c3F)c2)c1,8.83
8,CC1=C(C)CC(C(=O)NNC(=O)c2cccc(Cl)c2)C(C(=O)O)C1 (stereo not drawn),12.3
9,CCOc1ccc(-c2noc(CCC(=O)O)n2)cc1,-1.59
10,COc1ccc(NC(=O)CN(c2ccc([N+](=O)[O-])cc2)S(=O)(=O)c2ccccc2)cc1,-10.3
11,CCCOc1ccc(N2C(=O)CC(NCc3cccs3)C2=O)cc1 (stereo not drawn),-18.6
12,Oc1cc2c(cc1CN1CCc3ccccc3C1)OCO2,-0.697
13,CC(C)Cc1cc(C(=O)N2CCN(C(c3ccccc3)c3ccccc3)CC2)no1,0.0803
14,CCN(CC)CCCN(Cc1cc2cc3c(cc2[nH]c1=O)OCO3)C(=S)NCCOC,5.4
15,CC(=O)N1CCN(c2ccc(NC(=O)c3ccc(F)cc3)cc2)CC1,-57.7
16,CCOC(=O)N1CCN(Cc2nc(-c3ccc(Cl)cc3)no2)CC1,-30.6
17,Cc1cccc(C(=O)N2CCC(c3nc(-c4ccc(S(=O)(=O)N5CCOCC5)cc4)no3)CC2)c1,-3.33
18,Cc1ccc(CNC(=O)c2ccc(N3CCC4(CC3)CC(c3ccccc3)=NO4)c(NC(=O)c3cccc(C)c3)c2)cc1,-6.37
19,C=C(C)C(=O)Nc1cccc(C2=NOC3(C2)C[C@@H](C(N)=O)N(C(=O)C(=C)C)C3)c1 (stereo partly drawn),7.14
20,Cc1c(NC(=O)c2cc3nc(-c4ccc(Cl)cc4)cc(C(F)(F)F)n3n2)c(=O)n(-c2ccccc2)n1C,-55.3
21,Clc1ccc2[nH]c3c(NCC4CCCO4)ncnc3c2c1 (stereo not drawn),-16.2

row,Structure (SMILES),"hERG current change (%, negative = inhibition) at 10uM [%]"
1,Cc1onc(-c2ccccc2)c1C(=O)N(C)CCc1ccccn1,7.12
2,CNC(=O)c1cc(S(=O)(=O)N(C)C)ccc1Cl,5.59
3,CCOC(=O)CSc1nnc(-c2cc(OC)c(OC)c(OC)c2)o1,12.1
4,CCOC(=O)c1c(NC(=O)CSc2nnc(-c3ccccc3)n2CC)sc(C(C)=O)c1C,-31
5,COCCn1c(CN2CCN(C(=O)c3ccco3)CC2)nc2c1c(=O)n(C)c(=O)n2C,-9.04
6,Cc1ccccc1-c1nc(CN2CCC(C(=O)NCCC3=CCCCC3)CC2)c(C)o1,-66.7
7,Cc1cccc(-c2nsc(SCC(=O)c3ccc(Cl)cc3)n2)c1,23.3
8,Cc1nn(Cc2ccccc2Cl)c(C)c1C(=O)OCC(=O)N1CC(C)OC(C)C1 (stereo not drawn),1.43
9,CCN(CC)CCCN1C(=O)C(O)=C(C(=O)c2sc(C)nc2C)C1c1ccco1 (stereo not drawn),-0.605
10,CCCc1ccc(S(=O)(=O)N/N=C\c2ccc3c(c2)OCO3)cc1,-0.771
11,CC1(C)CC(NCc2ccccc2)CCO1.Cl (stereo not drawn),5.1
12,CC(=O)NCC(O)c1ccc([N+](=O)[O-])cc1 (stereo not drawn),13.6
13,Cc1cccnc1NC(=O)c1cccc(S(=O)(=O)N2CCCC2)c1,-8.13
14,c1ccc(C2CCC(N3CCC(N4CCCCC4)CC3)CC2)cc1 (stereo not drawn),10.8
15,Cc1ccc(C(c2nnnn2Cc2ccccc2)N2CCN(Cc3ccccc3)CC2)cc1 (stereo not drawn),-79
16,CCCN(CCC)CCCOC(=O)c1ccc(Cl)cc1Cl.Cl,-70.1
17,CCCCOC(=O)Nc1ccc(C(=O)OCCC)cc1,-12.9
18,CC(C)CCn1c(=O)c2ccccc2n2c(CN(C)Cc3ccccc3)nnc12,-80.7
